This is a sample that favours compounds with a hit; in the whole collection about 0.83% have one here.
NCOA2 inhibitor – inhibition of GAL4-SRC2 driven luciferase reporter, primary screen, SRC2 inhibitor project, cell-based, luminescence; 0.17% of 370,000 active; HEK293 GAL4-SRC2 luciferase reporter; Nuclear receptor coactivator 2 (Homo sapiens), Q15596; inhibition, % at 9 µM;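 active = inhibition above the mean inhibition of all tested compounds plus 3 SD, set per campaign, cut at about 52% in these data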;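 also: 0% = DMSO treated cells and 100% = cells given Gossypol at 36 µM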
Gli-Sufu block – Gli-Sufu pathway antagonists, primary screen, luciferase luminescence, Sufu-KO-LIGHT cells, uHTS | 0.74% of 340,000 active | Sufu-KO-LIGHT fibroblasts, Gli luciferase reporter luminescence | inhibition, % at 5 µM;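 active = inhibition above about 55%, limit read from the data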;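 also: 0% = DMSO-treated cells and 100% = wells with medium but no cells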
NR5A2 inv ag – LRH-1 (NR5A2) inverse agonists, primary screen, cell-based, luminescence, HEK293T, StAR-luciferase reporter; Nuclear receptor subfamily 5 group A member 2 (Homo sapiens), O00482; 0.13% of 360,000 active; LRH-1 transfected, 24 h; inhibition, % at 3.6 µM;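 active = inhibition above the mean inhibition of all tested compounds plus 3 SD, cut at about 73% in these data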;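 also: 0% = DMSO wells and 100% = reporter-only cells lacking LRH-1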
NCOA1 inh – SRC1 coactivator transcriptional activity inhibitors, primary screen, cell-based, luminescence | Nuclear receptor coactivator 1 (Homo sapiens), Q15788 | 0.12% of 360,000 active | inhibition, % at 3.6 µM | AID 588354, 2011 | HEK293 GAL4-SRC1 luciferase reporter;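 active = inhibition above the campaign mean plus 3 SD, with each screening campaign given its own cutoff, cut at about 60% in these data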;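 also: 0% = DMSO treated cells and 100% = gossypol at 36 µM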
NCOA3 inh – SRC3 coactivator transcriptional activity inhibitors, primary screen, cell-based, luminescence. Nuclear receptor coactivator 3 (Homo sapiens), Q9Y6Q9. HEK293 GAL4-SRC3 luciferase reporter. inhibition, % at 3.6 µM. 0.17% of 360,000 active;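 active = inhibition above a per-campaign cutoff, the mean of all compounds plus 3 SD, cut at about 60% in these data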;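 also: 0% = DMSO-treated cells and 100% = gossypol-treated cells at 36 µM; higher means less SRC3-driven luciferase light from the GAL4 reporter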
Numbers without * were called inactive.

What do the screens show for `O[C@@H]1[C@@H](O)[C@H](n2c3ccc(Cl)cc3c3ccc4c5cc(Cl)ccc5[nH]c4c32)OC[C@H]1O`?
NCOA2 inhibitor: -29

Results for O=C1C(Cl)=C(Nc2ccc3cn[nH]c3c2)C(=O)c2ccccc21 ?
NCOA2 inhibitor: 88*; Gli-Sufu block: -21; NR5A2 inv ag: 19; NCOA1 inh: -27; NCOA3 inh: -13

How did CCOc1ccc(C(=O)CSCCC(=O)O)cc1 do in these assays?
NCOA2 inhibitor: 55*; Gli-Sufu block: 16; NR5A2 inv ag: 5; NCOA1 inh: 13; NCOA3 inh: 23

What do the screens show for `O=C(CCc1ccccc1)c1ccc2c(c1)OCCCO2`?
NCOA2 inhibitor: -56; Gli-Sufu block: -74; NR5A2 inv ag: -136; NCOA1 inh: -207; NCOA3 inh: -93

Results for CC(C)(C)c1ccc(C(=O)N2CCCCCC2=O)cc1 ?
NCOA2 inhibitor: 87*; Gli-Sufu block: 43; NR5A2 inv ag: 57; NCOA1 inh: 44; NCOA3 inh: 51

How did CCN(CC)C(=O)Cn1nc(Cc2ccncc2)c2ccccc2c1=O do in these assays?
NCOA2 inhibitor: -2

How did CC(=O)OC12CCCN(C1)/C(=C/c1cccc(N(C)C)c1)C2 (stereo not drawn) do in these assays?
NCOA2 inhibitor: 20

Results for CC(=O)c1c(C)oc2c1C(=O)c1ccccc1C2=O ?
NCOA2 inhibitor: -9; Gli-Sufu block: -7; NR5A2 inv ag: 13; NCOA1 inh: 6; NCOA3 inh: 23

What do the screens show for `COc1ccc(CN2C[C@]3(C=C(C)Cn4c(=O)n(-c5ccccc5)c(=O)n43)N(C(=O)OCc3ccccc3)C2=NC(=O)c2ccccc2)c(OC)c1`?
NCOA2 inhibitor: -10

How did CCCCCCCCCn1ccc(=N)cc1 do in these assays?
NCOA2 inhibitor: 31; Gli-Sufu block: 89*; NR5A2 inv ag: 84*; NCOA1 inh: 52; NCOA3 inh: 68*

How did Cc1cc(C)c2[nH]c(=O)c(CN(CC3CCCO3)C(=S)Nc3ccccc3)cc2c1 (stereo not drawn) do in these assays?
NCOA2 inhibitor: -2; Gli-Sufu block: 12; NR5A2 inv ag: 3; NCOA1 inh: -8; NCOA3 inh: 13

Results for Cc1ccnc2c1ccc1c(C)ccnc12 ?
Gli-Sufu block: 91*; NR5A2 inv ag: 93*; NCOA1 inh: 77*; NCOA3 inh: 75*

What do the screens show for `COc1ccc(N(CC(=O)NCCSc2ccccn2)S(=O)(=O)c2ccc(C)cc2)cc1OC`?
NCOA2 inhibitor: 9; Gli-Sufu block: 27; NR5A2 inv ag: 6; NCOA1 inh: 1; NCOA3 inh: -4

Results for Cc1ccc(-c2nc3cc(N)ccc3o2)c(C)c1 ?
NCOA2 inhibitor: -22; Gli-Sufu block: -5; NR5A2 inv ag: -69; NCOA1 inh: -103; NCOA3 inh: -72

What do the screens show for `CCOC(=O)c1c(C)[nH]c(C(=O)OCC(=O)Nc2ccc(Cl)cn2)c1C`?
NCOA2 inhibitor: -6; Gli-Sufu block: 1; NR5A2 inv ag: -4; NCOA1 inh: -8; NCOA3 inh: -6

What do the screens show for `CNc1ccc2ncc(-c3ccc(OC)c(OC)c3)n2n1`?
NCOA2 inhibitor: 59*; NR5A2 inv ag: 26; NCOA1 inh: 78*; NCOA3 inh: 49

How did CN1C=C/C(=C\c2cc[n+](C)c3ccccc23)c2ccccc21 do in these assays?
NCOA2 inhibitor: 23; Gli-Sufu block: 77*; NR5A2 inv ag: 81*; NCOA1 inh: 53; NCOA3 inh: 38

Results for CCCCCCCCN1C(=O)N2Cc3cc(F)ccc3C2CS1(=O)=O (stereo not drawn) ?
NCOA2 inhibitor: 6

How did CCCOc1ccc(C2NC(=O)NC2=O)cc1 (stereo not drawn) do in these assays?
NCOA2 inhibitor: -14; Gli-Sufu block: 0; NR5A2 inv ag: 19; NCOA1 inh: -21; NCOA3 inh: 1

What do the screens show for `Cc1ccc(-c2noc(CCCC(=O)NC3CCCC3)n2)cc1`?
NCOA2 inhibitor: 53*; Gli-Sufu block: 1; NR5A2 inv ag: 19; NCOA1 inh: 5; NCOA3 inh: 29

What do the screens show for `C/C(=N\Nc1ncnc2sc(C)c(C)c12)c1ccccn1`?
NCOA2 inhibitor: 39; Gli-Sufu block: 94*; NR5A2 inv ag: -3; NCOA1 inh: 49; NCOA3 inh: 81*

What do the screens show for `CC(C)[C@H](NC(=O)[C@@H]1CCCN1)C(=O)N1CCC2CCN(S(=O)(=O)c3ccccc3)CC21` (stereo partly drawn)?
NCOA2 inhibitor: 15

What do the screens show for `CCCCC(=O)NC(c1ccccc1Cl)c1ccc2cccnc2c1O` (stereo not drawn)?
NCOA2 inhibitor: 32; Gli-Sufu block: 86*; NR5A2 inv ag: 60; NCOA1 inh: 54; NCOA3 inh: 73*

What do the screens show for `COC(=O)[C@]12C[C@H](CC(=O)NCCCCc3ccccc3)C(=O)N(CCc3ccc(OC)c(OC)c3)C1=C[C@H](C(C)C)O[C@@H]2C1CC1`?
NCOA2 inhibitor: -14

What do the screens show for `COc1cc(C=c2c3ccccc3n3c2cc(-c2ccccc2)[n+]3C)cc(OC)c1OC`?
NCOA2 inhibitor: -3; Gli-Sufu block: 14; NR5A2 inv ag: 10; NCOA1 inh: -9; NCOA3 inh: 13

What do the screens show for `CN1CCN(c2ccc(-c3ccc4ccccc4n3)cc2)CC1`?
NCOA2 inhibitor: 76*; Gli-Sufu block: 88*; NR5A2 inv ag: 74*; NCOA1 inh: 79*; NCOA3 inh: 80*

What do the screens show for `Clc1ccc(-c2cn3nc4c(nc3n2)CCCC4)cc1`?
NCOA2 inhibitor: -39; Gli-Sufu block: -28; NR5A2 inv ag: -101; NCOA1 inh: -90; NCOA3 inh: -76

Results for Cc1nnc(SCC(=O)N2CCC(c3noc4ccc(F)cc34)CC2)s1 ?
NCOA2 inhibitor: 46; Gli-Sufu block: -5; NR5A2 inv ag: 21; NCOA1 inh: 62*; NCOA3 inh: 63*

Results for Cc1cc(Cl)n2c(nc3cc(F)c(F)cc32)c1C#N ?
NCOA2 inhibitor: 26; Gli-Sufu block: 62*; NR5A2 inv ag: 26; NCOA1 inh: 2; NCOA3 inh: -3

How did COc1cccc2sc3ccc(C#CC4(O)CCCCC4)cc3c(=O)c12 do in these assays?
NCOA2 inhibitor: -51; Gli-Sufu block: -100; NR5A2 inv ag: -147; NCOA1 inh: -77; NCOA3 inh: -74

Results for CCCCCC[N+](C)(C)CCSSCC[N+](C)(C)CCCCCC ?
NCOA2 inhibitor: -36; Gli-Sufu block: 6; NR5A2 inv ag: 9; NCOA1 inh: 5; NCOA3 inh: -12

Results for Cc1ccc2nc(NC(=O)CCCC(=O)O)sc2c1 ?
NCOA2 inhibitor: 57*; Gli-Sufu block: 33; NR5A2 inv ag: 17; NCOA1 inh: 26; NCOA3 inh: 32

What do the screens show for `O=C(c1ccc2c3c(cccc13)CC2)C1CCCN(Cc2ccncc2)C1` (stereo not drawn)?
NCOA2 inhibitor: 13; Gli-Sufu block: 9; NR5A2 inv ag: 15; NCOA1 inh: 12; NCOA3 inh: 8

Results for COc1ccc(CC(=O)Nc2cccc(-c3nnc(-c4ccccc4)o3)c2)cc1OC ?
NCOA2 inhibitor: 61*; NR5A2 inv ag: -54; NCOA1 inh: 36; NCOA3 inh: 51

Bioassay records (PubChem)
